Experiments:
Test in all cases: log2 ratio of Biotin-Ahx-Ub-VS probe labelling (fragment/DMSO); higher = less target engagement (more negative = stronger competition), active = hit call of the paper (q ≤ 0.05, log2 ratio ≤ -1)
Details in all cases: compound concentration: 200 uM; treatment time: 3 h
USP19 = biological target: T1, USP19 (UniProt O94966)
T1 sequence (whole entry): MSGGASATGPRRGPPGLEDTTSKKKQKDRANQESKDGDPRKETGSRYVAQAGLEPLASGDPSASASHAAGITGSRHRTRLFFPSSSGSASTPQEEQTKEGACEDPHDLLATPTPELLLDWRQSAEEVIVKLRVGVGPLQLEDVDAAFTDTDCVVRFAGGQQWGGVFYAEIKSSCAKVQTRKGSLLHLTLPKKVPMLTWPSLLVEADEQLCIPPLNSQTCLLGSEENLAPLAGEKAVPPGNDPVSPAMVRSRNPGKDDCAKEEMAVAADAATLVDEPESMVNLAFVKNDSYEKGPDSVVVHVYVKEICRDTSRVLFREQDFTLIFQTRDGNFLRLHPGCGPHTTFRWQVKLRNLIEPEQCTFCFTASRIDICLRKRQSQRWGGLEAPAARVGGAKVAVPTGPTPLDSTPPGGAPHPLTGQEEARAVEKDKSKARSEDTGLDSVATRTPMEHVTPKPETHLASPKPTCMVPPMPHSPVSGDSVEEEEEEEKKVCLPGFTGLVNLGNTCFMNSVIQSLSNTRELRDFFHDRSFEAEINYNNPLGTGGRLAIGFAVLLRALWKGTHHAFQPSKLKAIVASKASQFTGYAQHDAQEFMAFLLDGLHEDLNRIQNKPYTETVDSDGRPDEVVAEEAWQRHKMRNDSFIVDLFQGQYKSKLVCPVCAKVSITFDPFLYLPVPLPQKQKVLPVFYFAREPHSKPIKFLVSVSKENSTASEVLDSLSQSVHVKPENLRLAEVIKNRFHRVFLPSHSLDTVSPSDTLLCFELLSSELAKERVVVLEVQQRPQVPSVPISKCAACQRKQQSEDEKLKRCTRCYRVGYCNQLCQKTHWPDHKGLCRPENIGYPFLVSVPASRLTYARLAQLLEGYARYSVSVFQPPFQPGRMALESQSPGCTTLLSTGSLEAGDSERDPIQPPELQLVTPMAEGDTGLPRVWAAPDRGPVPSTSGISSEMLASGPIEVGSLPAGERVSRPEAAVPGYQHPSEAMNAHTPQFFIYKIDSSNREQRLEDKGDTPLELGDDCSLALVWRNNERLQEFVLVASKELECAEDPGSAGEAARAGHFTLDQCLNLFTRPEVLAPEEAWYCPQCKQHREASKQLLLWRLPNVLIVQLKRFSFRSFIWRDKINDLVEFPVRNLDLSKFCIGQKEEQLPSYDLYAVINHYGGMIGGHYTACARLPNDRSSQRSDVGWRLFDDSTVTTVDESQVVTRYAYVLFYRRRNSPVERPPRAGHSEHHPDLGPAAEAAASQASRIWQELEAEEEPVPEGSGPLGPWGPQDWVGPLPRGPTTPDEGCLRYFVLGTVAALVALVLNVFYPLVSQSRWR
In short: (§1)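 Each value is an average log2 ratio of fragment to vehicle, tested by unpaired t-test. The underlying Spectronaut label-free quantities were global-median-normalised, and only proteins with ≥2 unique peptides were included. Triplicate HEK293T lysate samples (495 µg) were exposed to fragment at 200 µM or vehicle for 3 h, then to Biotin-Ahx-Ub-VS at 0.5 µM final for 1 h, before NeutrAvidin enrichment of labelled DUBs, LysC and trypsin digestion, and diaPASEF LC-MS/MS.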

USP22 = biological target: T2, USP22 (UniProt Q9UPT9)
T2 sequence (whole entry): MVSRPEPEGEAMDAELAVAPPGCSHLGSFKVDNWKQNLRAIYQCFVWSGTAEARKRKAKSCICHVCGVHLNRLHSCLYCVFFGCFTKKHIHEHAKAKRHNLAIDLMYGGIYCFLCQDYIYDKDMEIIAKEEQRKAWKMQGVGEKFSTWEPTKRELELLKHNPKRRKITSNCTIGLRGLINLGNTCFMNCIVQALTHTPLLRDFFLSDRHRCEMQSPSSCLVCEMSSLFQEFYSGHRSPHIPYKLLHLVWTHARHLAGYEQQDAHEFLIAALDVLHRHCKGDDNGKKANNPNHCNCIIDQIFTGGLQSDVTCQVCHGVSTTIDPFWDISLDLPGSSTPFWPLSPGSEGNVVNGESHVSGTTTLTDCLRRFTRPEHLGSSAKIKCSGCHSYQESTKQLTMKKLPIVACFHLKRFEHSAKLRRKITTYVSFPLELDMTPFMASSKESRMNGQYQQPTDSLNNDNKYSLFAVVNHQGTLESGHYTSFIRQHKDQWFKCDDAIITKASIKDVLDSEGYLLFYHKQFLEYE
In short: as §1

USP24 = USP24 (UniProt Q9UPU5)
Chain of USP24 (Q9UPU5 whole entry): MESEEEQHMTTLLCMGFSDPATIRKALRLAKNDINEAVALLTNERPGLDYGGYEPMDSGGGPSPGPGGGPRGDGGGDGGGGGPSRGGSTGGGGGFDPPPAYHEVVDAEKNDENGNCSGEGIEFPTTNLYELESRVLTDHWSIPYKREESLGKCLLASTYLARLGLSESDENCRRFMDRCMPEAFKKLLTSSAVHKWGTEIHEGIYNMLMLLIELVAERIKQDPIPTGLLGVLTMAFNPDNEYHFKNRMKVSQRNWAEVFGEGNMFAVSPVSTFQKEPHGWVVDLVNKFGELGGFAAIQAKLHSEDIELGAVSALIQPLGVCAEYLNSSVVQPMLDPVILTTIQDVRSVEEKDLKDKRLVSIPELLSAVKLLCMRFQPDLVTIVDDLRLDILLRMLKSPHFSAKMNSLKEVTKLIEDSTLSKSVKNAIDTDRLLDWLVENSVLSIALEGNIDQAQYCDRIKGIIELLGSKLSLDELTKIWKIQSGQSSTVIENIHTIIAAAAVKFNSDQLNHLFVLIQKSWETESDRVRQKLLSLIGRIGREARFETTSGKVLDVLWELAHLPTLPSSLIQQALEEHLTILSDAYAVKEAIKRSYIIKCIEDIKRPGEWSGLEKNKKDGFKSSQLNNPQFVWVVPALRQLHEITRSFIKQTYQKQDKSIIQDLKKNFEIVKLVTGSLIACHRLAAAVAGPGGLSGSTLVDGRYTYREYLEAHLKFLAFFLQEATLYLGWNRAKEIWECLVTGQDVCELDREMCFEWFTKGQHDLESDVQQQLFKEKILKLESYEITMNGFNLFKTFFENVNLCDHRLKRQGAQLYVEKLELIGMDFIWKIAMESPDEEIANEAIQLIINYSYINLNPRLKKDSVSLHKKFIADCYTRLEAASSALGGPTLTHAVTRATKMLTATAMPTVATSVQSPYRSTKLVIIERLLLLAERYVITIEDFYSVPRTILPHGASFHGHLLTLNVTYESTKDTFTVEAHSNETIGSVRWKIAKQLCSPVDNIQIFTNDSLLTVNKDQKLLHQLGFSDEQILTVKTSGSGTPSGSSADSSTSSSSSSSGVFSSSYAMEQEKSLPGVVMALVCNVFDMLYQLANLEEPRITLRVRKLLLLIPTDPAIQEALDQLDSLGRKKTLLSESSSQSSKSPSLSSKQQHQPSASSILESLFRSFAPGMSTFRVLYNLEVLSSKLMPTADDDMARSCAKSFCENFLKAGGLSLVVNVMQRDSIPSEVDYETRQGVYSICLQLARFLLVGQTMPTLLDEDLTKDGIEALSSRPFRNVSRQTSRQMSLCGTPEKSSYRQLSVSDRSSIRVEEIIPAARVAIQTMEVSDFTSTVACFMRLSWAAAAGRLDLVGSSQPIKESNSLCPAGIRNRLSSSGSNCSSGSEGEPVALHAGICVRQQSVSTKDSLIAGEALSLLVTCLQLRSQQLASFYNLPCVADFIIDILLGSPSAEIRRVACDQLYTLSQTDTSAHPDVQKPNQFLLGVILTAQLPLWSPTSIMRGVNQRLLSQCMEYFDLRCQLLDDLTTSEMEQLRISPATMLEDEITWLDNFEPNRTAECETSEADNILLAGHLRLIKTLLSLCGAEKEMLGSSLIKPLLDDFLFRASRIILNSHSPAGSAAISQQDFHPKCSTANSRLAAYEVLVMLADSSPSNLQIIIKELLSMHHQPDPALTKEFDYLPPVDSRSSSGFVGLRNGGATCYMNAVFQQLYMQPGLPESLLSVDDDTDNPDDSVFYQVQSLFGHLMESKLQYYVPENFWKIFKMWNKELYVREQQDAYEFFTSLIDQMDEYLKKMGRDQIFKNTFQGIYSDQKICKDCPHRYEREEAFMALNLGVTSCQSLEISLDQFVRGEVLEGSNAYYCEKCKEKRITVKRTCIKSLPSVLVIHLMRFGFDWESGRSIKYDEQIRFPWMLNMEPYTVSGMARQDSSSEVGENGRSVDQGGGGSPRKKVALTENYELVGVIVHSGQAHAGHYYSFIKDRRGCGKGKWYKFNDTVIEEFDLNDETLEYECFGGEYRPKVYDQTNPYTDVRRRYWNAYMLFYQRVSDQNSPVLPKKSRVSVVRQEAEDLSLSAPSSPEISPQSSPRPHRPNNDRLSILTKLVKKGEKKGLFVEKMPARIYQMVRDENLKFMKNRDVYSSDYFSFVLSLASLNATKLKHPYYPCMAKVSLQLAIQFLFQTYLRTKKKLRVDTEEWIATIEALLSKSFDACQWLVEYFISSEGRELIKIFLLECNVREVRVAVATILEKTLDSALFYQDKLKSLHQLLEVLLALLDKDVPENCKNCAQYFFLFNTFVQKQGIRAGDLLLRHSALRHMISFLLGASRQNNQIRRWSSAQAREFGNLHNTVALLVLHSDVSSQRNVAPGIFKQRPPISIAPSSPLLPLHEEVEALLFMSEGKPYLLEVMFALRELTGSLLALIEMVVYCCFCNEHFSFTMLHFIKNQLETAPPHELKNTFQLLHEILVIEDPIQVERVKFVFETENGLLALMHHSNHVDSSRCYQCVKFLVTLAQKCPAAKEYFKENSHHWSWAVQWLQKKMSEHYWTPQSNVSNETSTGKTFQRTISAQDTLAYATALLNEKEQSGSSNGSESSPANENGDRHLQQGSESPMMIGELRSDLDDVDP
In short: as §1

USP25 = biological target: T3, USP25 (UniProt Q9UHP3)
T3 sequence (whole entry): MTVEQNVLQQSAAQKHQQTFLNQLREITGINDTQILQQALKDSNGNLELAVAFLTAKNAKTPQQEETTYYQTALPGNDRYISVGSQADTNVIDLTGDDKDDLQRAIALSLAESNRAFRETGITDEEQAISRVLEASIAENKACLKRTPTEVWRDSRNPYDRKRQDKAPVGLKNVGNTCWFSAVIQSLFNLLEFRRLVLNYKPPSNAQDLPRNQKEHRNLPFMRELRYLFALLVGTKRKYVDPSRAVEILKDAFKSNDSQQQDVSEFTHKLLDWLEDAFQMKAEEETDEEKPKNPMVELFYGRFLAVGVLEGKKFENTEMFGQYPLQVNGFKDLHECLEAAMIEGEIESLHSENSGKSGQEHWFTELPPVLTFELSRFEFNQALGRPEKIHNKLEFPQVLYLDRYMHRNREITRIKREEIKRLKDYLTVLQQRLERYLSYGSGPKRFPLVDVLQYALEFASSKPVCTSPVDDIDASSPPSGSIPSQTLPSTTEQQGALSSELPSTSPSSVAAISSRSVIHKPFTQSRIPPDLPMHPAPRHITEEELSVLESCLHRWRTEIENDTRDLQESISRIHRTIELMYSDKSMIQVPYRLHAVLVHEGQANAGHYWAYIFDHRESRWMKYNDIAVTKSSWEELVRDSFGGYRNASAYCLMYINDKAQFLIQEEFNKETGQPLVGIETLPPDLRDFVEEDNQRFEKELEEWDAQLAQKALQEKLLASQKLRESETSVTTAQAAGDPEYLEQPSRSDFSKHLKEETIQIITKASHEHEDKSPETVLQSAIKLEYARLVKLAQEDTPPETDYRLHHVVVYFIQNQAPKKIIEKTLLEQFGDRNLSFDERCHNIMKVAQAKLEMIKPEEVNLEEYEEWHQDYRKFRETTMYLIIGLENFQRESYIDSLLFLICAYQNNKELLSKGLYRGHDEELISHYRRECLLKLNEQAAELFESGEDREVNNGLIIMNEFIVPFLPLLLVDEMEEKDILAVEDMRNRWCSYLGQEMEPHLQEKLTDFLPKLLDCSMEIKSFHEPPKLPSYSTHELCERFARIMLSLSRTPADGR
In short: as §1

USP28 = biological target: T4, USP28 (UniProt Q96RU2)
T4 sequence (whole entry): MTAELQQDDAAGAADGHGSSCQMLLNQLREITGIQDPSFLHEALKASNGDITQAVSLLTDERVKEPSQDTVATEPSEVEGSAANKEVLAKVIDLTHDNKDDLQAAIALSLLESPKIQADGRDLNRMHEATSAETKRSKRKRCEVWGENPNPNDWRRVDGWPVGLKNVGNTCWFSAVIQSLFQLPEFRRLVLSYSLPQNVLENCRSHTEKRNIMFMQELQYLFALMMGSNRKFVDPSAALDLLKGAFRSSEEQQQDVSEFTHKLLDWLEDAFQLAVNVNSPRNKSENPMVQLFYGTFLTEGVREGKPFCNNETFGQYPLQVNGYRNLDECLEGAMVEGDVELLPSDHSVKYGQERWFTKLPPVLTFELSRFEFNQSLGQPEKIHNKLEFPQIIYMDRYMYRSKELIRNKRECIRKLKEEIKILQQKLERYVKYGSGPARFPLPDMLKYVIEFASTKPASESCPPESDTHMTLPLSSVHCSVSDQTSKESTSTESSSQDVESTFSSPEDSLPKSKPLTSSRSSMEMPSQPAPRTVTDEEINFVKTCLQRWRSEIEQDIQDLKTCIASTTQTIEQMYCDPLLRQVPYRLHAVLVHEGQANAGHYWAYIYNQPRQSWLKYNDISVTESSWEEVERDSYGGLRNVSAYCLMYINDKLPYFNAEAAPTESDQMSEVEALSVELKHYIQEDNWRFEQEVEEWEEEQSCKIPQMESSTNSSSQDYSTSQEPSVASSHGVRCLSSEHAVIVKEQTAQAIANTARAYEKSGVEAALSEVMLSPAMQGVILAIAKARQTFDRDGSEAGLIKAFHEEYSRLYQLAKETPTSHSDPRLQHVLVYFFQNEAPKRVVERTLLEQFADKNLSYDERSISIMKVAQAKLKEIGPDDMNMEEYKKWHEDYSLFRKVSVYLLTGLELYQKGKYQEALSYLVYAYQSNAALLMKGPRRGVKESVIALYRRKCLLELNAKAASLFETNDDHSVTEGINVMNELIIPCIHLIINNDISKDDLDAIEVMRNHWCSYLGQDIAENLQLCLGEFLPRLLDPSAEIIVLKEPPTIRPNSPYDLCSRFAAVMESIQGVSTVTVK
In short: as §1

Measured: log2 ratio of Biotin-Ahx-Ub-VS probe labelling

Cc1cccc(N2CCC(NC(=O)CCl)C2=O)c1 (stereo not given)
inactive: USP19 -0.0964 | USP22 0.199 | USP24 -0.149 | USP25 -0.421 | USP28 -0.475
